Experimental data taken from PubChem BioAssay (EPA / NIEHS).
“And” between values parts separate entries of the source, which are not always exact repeats. Identical values can stand only once. More than one record can exist for a structure, and the calls need not agree. The source made the active and inactive calls. The calls were made as follows: active = hit-call score of the fitted dose curve at least 0.9, where 1 is the maximum; inactive = score below 0.9.

Key:
[1] = ATG_CRE_CIS: Attagene CIS-FACTORIAL HepG2 Assay for human cAMP Responsive Element (CRE) binding protein 3 (AID 2282926); details: HepG2 CRE cis-reporter, Attagene multiplexed mRNA; actives raise or lower the signal
Outline: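 HepG2 cells transiently transfected with cis-element-driven multiple reporter transcription units; CRE reporter mRNA measured 24 h after dosing by RT-PCR, 6-FAM labelling, HpaI digestion and capillary electrophoresis. Bidirectional fit versus DMSO baseline.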

[2] = target: CCAAT/enhancer-binding protein beta (Homo sapiens) (UniProt P17676); assay: ATG_C_EBP_CIS: Attagene CIS-FACTORIAL HepG2 Assay for human CCAAT/Enhancer Binding Protein (C/EBP) beta (AID 2282927); details: HepG2 Attagene cis-factorial transcription factor reporter; actives raise or lower the signal
Outline: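 HepG2 transiently transfected with multiplexed reporter units under cis-regulatory promoters reporting endogenous C/EBPb activity. After 24 h exposure, reporter mRNA assayed by RT-PCR, fluorescent labelling, HpaI digestion and capillary electrophoresis; bidirectional fitting versus DMSO.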

[3] = ATG_CMV_CIS: Attagene CIS-FACTORIAL HepG2 Assay for human CMV (Internal Marker) (AID 2282928); details: HepG2 CMV promoter reporter, transcription factor profiling; actives raise or lower the signal;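 also: endpoint acts as a background internal control marker rather than a target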
Outline: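 HepG2 cells transiently transfected with multiple cis-regulated reporter units; 24 h compound exposure. Reporter mRNA quantified by RT-PCR, 6-FAM primer-extension labeling, HpaI digestion and capillary electrophoresis; bidirectional fitting against DMSO baseline.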

[4] = ATG_DR4_LXR_CIS: Attagene CIS-FACTORIAL HepG2 Assay for human Liver X Receptor (LXR), DR4 submotif (AID 2282929); details: HepG2 Attagene DR4 cis-reporter, mRNA transcription; actives raise or lower the signal
Outline: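 HepG2 cells were transiently transfected with multiple cis-regulated reporter units and dosed for 24 hours. The DR4 reporter mRNA was quantified by RT-PCR, 6-FAM labelling and capillary electrophoresis. Bidirectional fits used DMSO as baseline.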

[5] = target: Aryl hydrocarbon receptor (Homo sapiens) (UniProt P35869); assay: ATG_Ahr_CIS: Attagene CIS-FACTORIAL HepG2 Assay for human Aryl Hydrocarbon Receptor (Ahr) (AID 2282930); details: HepG2 AhR cis-factorial reporter transcription; actives raise or lower the signal
Outline: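 HepG2 cells transiently transfected with cis-element-driven multiplexed reporter units; endogenous AhR activity read as reporter mRNA 24 h after dosing, via RT-PCR, 6-FAM labelling, HpaI digestion and capillary electrophoresis. Bidirectional fit relative to DMSO.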

[6] = ATG_AP_1_CIS: Attagene CIS-FACTORIAL HepG2 Assay for human Activator Protein 1 (AP-1) (AID 2282931); details: HepG2 Attagene cis-factorial AP-1 reporter mRNA; actives raise or lower the signal
Outline: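 HepG2 cells transiently transfected with cis-element-driven reporter transcription units, dosed for 24 hours. Reporter mRNA measured by RT-PCR, 6-FAM labelling, HpaI digestion and capillary electrophoresis. Bidirectional fitting against DMSO baseline.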

[7] = ATG_AP_2_CIS: Attagene CIS-FACTORIAL HepG2 Assay for human Activator Protein 2 (AP-2) (AID 2282932); details: HepG2 AP-2 cis-reporter, Attagene transcription factor profiling; actives raise or lower the signal
Outline: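 Multiplexed mRNA reporter assay in HepG2: cis-regulated units report endogenous factor activity after 24 h treatment. Fluorescence from capillary electrophoresis of RT-PCR products gives the signal, with DMSO as baseline.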

[8] = ATG_BRE_CIS: Attagene CIS-FACTORIAL HepG2 Assay for human Bone Morphogenetic Protein (BMP) Response Element (BRE) (AID 2282933); details: HepG2 BMP response element reporter, Attagene transcription factor profiling; actives raise or lower the signal
Outline: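 A HepG2 multiplex reporter system measured inducible reporter mRNA 24 h post-dosing. Detection: RT-PCR, 6-FAM primer extension, HpaI digestion, capillary electrophoresis. Activity fitted bidirectionally relative to DMSO.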

[9] = target: Retinoic acid receptor alpha (Homo sapiens) (UniProt P10276); assay: ATG_DR5_RAR_CIS: Attagene CIS-FACTORIAL HepG2 Assay for human Retinoic Acid Receptor Alpha (RARE), DR5 submotif (AID 2282934); details: HepG2 Attagene cis-factorial RARE DR5 reporter, mRNA; actives raise or lower the signal;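 as to AC50: reporter responds to endogenous RAR alpha beta and gamma in HepG2 not RARA alone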
Outline: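 HepG2 cells transiently transfected with multiplexed reporter units; DR5 cis-element drives reporter through endogenous transcription factors. After 24 h dosing, reporter mRNA quantified by RT-PCR, fluorescent labeling, HpaI digestion and capillary electrophoresis; bidirectional fitting versus DMSO.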

[10] = target: Transcription factor E2F1 (Homo sapiens) (UniProt Q01094); assay: ATG_E2F_CIS: Attagene CIS-FACTORIAL HepG2 Assay for human E2F Transcription Factor 1 (AID 2282935); details: HepG2 Attagene cis-reporter, E2F reporter RNA transcripts; actives raise or lower the signal
Outline: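 Measures reporter transcript levels via RT-PCR with capillary electrophoresis detection in HepG2 cells harboring cis-regulated reporter units; 24 h post-dose; bidirectional curve fitting with DMSO as baseline.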

[11] = ATG_E_Box_CIS: Attagene CIS-FACTORIAL HepG2 Assay for human Enhancer Box (E-box) (AID 2282936); details: HepG2 E-box cis-reporter transcription, actives raise or lower the signal
Outline: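 First, HepG2 cells receive multiple cis-regulated reporter constructs by transient transfection. Next, chemicals are applied for 24 h. Finally, reporter mRNA is quantified via RT-PCR and capillary electrophoresis, with DMSO as baseline.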

[12] = ATG_EGR_CIS: Attagene CIS-FACTORIAL HepG2 Assay for human Early Growth Response 1 (EGR1) (AID 2282938); details: HepG2 Attagene CIS-FACTORIAL EGR reporter mRNA; actives raise or lower the signal
Outline: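 HepG2 cells transiently transfected with cis-element-driven multiplexed reporter units, dosed for 24 h. EGR1-element reporter mRNA quantified by RT-PCR, 6-FAM labelling, HpaI digestion and capillary electrophoresis; bidirectional fit versus DMSO.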

[13] = ATG_M_19_CIS: Attagene CIS-FACTORIAL HepG2 Assay for M19 Transcription Factor (Internal Marker) (AID 2282939); details: HepG2 Attagene CIS-FACTORIAL M19 internal marker reporter; actives raise or lower the signal
Outline: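 Chemical-treated HepG2 (24 h) with MRTU constructs; reporter transcripts detected by fluorescent RT-PCR fragment analysis on capillary electrophoresis. Internal background marker, DMSO as baseline.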

[14] = ATG_ERE_CIS: Attagene CIS-FACTORIAL HepG2 Assay for Estrogen Response Element (ERE) (AID 2282940); details: HepG2 ERE cis-reporter, Attagene RNA transcript; actives raise or lower the signal
Outline: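 Human liver cells (HepG2) bearing transiently transfected, promoter-regulated reporter units were exposed 24 h. Reporter mRNA induction was detected by capillary electrophoresis of labelled RT-PCR products and fitted bidirectionally to DMSO.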

[15] = ATG_Ets_CIS: Attagene CIS-FACTORIAL HepG2 Assay for human Erythroblast Transformation Specific (ETS) (AID 2282941); details: HepG2 ETS cis-reporter transcription, actives raise or lower the signal
Outline: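 HepG2 cells transiently transfected with cis-promoter reporter transcription units were dosed for 24 h; reporter mRNA was measured by RT-PCR, 6-FAM primer extension, HpaI digestion and capillary electrophoresis, with bidirectional fitting against DMSO baseline.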

[16] = target: Hepatocyte nuclear factor 3-beta (Homo sapiens) (UniProt Q9Y261); assay: ATG_FoxA2_CIS: Attagene CIS-FACTORIAL HepG2 Assay for human Forkhead box A2 (FOXA2) (AID 2282942); details: HepG2 cis-reporter transcription factor activity, 24 h; actives raise or lower the signal
Outline: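 HepG2 transiently transfected with a multiplexed cis-promoter reporter library read endogenous FOXA2 activity. After 24 h compound exposure, reporter mRNA was quantified by RT-PCR, HpaI digestion and capillary electrophoresis. Bidirectional fit against DMSO.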

[17] = ATG_FoxO_CIS: Attagene CIS-FACTORIAL HepG2 Assay for human Forkhead box O (FoxO) (AID 2282943); details: HepG2 Attagene cis-reporter, FoxO element, mRNA; actives raise or lower the signal
Outline: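 HepG2 cells transiently transfected with cis-element-driven reporter units report endogenous FoxO activity. After 24 h chemical exposure, reporter mRNA quantified by RT-PCR, fluorescent labeling, HpaI digestion and capillary electrophoresis; bidirectional fit versus DMSO.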

[18] = ATG_GATA_CIS: Attagene CIS-FACTORIAL HepG2 Assay for human GATA Binding Protein (AID 2282944); details: HepG2 GATA cis-element reporter, Attagene multiplex mRNA; actives raise or lower the signal
Outline: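 Transfected cis-reporter HepG2 cells were treated with chemicals for 24 hours. Total RNA was then converted to cDNA, amplified with reporter-specific primers and analysed by fluorescent capillary electrophoresis, using DMSO-treated wells as baseline.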

[19] = ATG_GLI_CIS: Attagene CIS-FACTORIAL HepG2 Assay for human Zinc Finger Protein GLI1 (AID 2282945); details: HepG2, Attagene cis-factorial reporter mRNA, GLI element; actives raise or lower the signal
Outline: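 Transiently transfected HepG2 cells report endogenous transcription factor activity via cis-element-driven reporter units. After 24 h compound exposure, reporter mRNA was measured by RT-PCR with capillary electrophoresis; bidirectional fitting against DMSO baseline.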

[20] = ATG_M_61_CIS: Attagene CIS-FACTORIAL HepG2 Assay for M61 Transcription Factor (Internal Marker) (AID 2282937); details: HepG2 Attagene CIS-FACTORIAL M61 internal marker reporter; actives raise or lower the signal
Outline: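 HepG2 cells transiently transfected with multiplexed cis-promoter reporter units reporting endogenous transcription factor activity, measured 24 h after dosing. Reporter mRNA quantified by RT-PCR and capillary electrophoresis; bidirectional fit against DMSO baseline.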

Measured: AC50

Hepatocyte nuclear factor 3-beta (Homo sapiens), sequence (Q9Y261 whole entry, looked up): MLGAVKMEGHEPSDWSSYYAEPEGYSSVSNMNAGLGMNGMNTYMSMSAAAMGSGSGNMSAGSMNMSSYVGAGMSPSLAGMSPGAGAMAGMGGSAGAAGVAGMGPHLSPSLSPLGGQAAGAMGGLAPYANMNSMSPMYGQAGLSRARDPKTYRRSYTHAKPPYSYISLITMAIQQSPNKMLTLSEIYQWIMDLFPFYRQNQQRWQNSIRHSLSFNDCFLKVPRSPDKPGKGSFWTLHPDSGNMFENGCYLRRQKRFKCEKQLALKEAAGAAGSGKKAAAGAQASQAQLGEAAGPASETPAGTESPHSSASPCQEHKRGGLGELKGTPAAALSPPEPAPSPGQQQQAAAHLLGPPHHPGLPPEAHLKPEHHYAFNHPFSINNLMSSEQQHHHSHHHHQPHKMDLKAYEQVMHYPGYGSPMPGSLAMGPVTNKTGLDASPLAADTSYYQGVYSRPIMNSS
Transcription factor E2F1 (Homo sapiens), sequence (Q01094 whole entry, looked up): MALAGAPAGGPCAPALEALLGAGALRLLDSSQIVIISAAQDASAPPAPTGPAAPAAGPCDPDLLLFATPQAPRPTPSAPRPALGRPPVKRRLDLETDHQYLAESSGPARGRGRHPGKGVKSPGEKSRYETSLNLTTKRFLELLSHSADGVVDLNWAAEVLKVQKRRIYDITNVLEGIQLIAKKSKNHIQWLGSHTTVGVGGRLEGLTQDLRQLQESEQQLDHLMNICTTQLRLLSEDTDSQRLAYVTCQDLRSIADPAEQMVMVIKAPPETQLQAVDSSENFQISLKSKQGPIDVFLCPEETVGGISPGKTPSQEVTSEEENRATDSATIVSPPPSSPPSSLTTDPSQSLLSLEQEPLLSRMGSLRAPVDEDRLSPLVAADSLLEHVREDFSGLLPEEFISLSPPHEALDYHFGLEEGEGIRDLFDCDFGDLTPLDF
CCAAT/enhancer-binding protein beta (Homo sapiens), sequence (P17676 whole entry, looked up): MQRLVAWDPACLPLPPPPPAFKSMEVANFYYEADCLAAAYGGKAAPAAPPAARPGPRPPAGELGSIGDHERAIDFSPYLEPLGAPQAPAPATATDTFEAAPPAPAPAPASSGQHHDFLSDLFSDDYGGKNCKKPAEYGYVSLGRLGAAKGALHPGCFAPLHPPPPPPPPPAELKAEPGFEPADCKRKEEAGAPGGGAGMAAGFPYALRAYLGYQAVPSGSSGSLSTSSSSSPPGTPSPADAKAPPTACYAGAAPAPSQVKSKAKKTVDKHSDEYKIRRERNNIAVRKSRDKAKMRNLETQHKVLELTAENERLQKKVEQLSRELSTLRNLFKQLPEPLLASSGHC
Aryl hydrocarbon receptor (Homo sapiens), sequence (P35869 whole entry, looked up): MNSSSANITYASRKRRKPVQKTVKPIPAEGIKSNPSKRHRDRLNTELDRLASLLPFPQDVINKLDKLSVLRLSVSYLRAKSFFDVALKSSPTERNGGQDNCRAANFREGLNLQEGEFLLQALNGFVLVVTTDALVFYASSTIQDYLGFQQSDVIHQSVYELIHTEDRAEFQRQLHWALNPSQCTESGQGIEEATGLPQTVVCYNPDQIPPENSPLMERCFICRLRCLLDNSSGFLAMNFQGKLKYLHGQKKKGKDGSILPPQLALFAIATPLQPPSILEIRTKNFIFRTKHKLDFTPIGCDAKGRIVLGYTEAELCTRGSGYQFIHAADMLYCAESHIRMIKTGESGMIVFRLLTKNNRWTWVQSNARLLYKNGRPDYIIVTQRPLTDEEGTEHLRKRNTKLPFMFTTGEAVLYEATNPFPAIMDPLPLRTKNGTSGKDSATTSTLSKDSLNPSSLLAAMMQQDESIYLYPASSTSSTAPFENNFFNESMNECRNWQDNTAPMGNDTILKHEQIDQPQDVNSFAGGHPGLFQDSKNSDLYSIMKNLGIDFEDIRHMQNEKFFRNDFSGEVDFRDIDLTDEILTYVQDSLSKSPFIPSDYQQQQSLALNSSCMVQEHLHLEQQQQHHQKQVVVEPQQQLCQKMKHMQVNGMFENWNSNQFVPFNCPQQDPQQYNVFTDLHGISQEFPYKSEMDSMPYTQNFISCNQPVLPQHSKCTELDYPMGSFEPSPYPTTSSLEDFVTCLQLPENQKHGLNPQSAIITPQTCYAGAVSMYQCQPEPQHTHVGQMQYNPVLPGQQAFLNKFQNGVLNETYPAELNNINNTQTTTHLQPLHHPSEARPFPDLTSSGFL
Retinoic acid receptor alpha (Homo sapiens), sequence (P10276 whole entry, looked up): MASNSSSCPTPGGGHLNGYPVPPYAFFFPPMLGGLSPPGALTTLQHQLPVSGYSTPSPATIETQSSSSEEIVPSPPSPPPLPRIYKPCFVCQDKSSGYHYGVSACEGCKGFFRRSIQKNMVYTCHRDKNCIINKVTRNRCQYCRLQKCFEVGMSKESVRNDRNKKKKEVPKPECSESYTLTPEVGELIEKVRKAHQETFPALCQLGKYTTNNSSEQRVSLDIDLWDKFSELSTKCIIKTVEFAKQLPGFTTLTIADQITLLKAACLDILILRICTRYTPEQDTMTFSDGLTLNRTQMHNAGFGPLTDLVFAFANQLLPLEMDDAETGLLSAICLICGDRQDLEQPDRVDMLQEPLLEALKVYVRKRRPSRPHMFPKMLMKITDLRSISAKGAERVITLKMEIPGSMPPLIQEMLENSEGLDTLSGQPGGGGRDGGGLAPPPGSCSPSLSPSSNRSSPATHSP

CN(C)CCO
not listed: [20]
inactive: all other assays above

Cc1cc(-c2ccc(N)c(C)c2)ccc1N
inactive: [1] | [2] | [3] | [4] | [6] | [7] | [8] | [9] | [10] | [11] | [20] | [12] | [13] | [15] | [16] | [17] | [18] | [19]
active: [3] 60.2 µM | [14] 14.6 µM and 12.8 µM

C[C@]12CCC(=O)C=C1CC[C@@H]1[C@@H]2CC[C@]2(C)C(=O)CC[C@@H]12
active: [4] 161 µM and 167 µM | [7] 45.1 µM | [9] 36.7 µM and 27.5 µM
inactive: [1] | [2] | [3] | [4] | [6] | [7] | [8] | [9] | [10] | [11] | [20] | [12] | [13] | [15] | [16] | [17] | [18] | [19]

CC(C)(c1ccccc1)c1ccc(O)cc1
active: [1] 33.4 µM and 38.9 µM | [2] 46.6 µM | [3] 23.8 µM and 38.4 µM and 43 µM | [4] 40.4 µM [middle of 4 runs] | [6] 45.8 µM [middle of 4 runs] | [7] 33.4 µM | [9] 1.8 µM and 11.7 µM | [10] 56.3 µM | [12] 48.7 µM | [14] 435 nM [middle of 4 runs] | [18] 52.1 µM | [19] 55.4 µM
inactive: [1] | [2] | [3] | [5] | [7] | [9] | [10] | [11] | [20] | [12] | [13] | [15] | [16] | [17] | [18] | [19]

ClC(Cl)=C(c1ccc(Cl)cc1)c1ccc(Cl)cc1
active: [1] 167 µM | [2] 166 µM | [3] 57.2 µM [middle of 4 runs] | [4] 44.6 µM [middle of 4 runs] | [6] 100 µM and 64.2 µM and 73.8 µM | [7] 135 µM | [9] 13.2 µM | [10] 175 µM | [11] 58.3 µM and 24.8 µM | [13] 129 µM | [14] 14 µM [middle of 4 runs] | [18] 155 µM | [19] 131 µM and 63.1 µM and 121 µM
inactive: [1] | [2] | [7] | [8] | [9] | [10] | [11] | [20] | [12] | [13] | [15] | [16] | [17] | [18] | [19]
